# High-throughput results deposited in PubChem by several laboratories.
# Hits are enriched below; roughly 12% of the tested compounds scored in any of these assays.
# WT yeast gro inh: growth inhibition of WT yeast, mitochondrial fusion screen | mitochondrial fusion phenotypic screen, WT strain | inhibition, % at 10 µM | 2.1% of 190,000 active | AID 1362; in the data active = inhibition above about 58%; tested in S. cerevisiae
# Lmaj promast: reduces viability of Leishmania major promastigotes. resazurin fluorescence viability. inhibition, % at 10 µM. 9% of 200,000 active; in the data active = inhibition above about 50%;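 also: promastigotes grown with compound for 44 hours at 28 °C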
# ROMK mod: modulates human ROMK potassium channel activity. 2% of 130,000 active. AID 1918. Tet-inducible ROMK, thallium flux fluorescence; actives lie on both sides. P48048. B-score at 10 µM;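 active = signal ratio slope over the read window, or its plate-corrected B-score, at least 3 SD from the plate mean, either direction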;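 also: B-score of the F/F0 ratio slope over 7 to 12 s after thallium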
# Target sequence (P48048 whole entry, looked up): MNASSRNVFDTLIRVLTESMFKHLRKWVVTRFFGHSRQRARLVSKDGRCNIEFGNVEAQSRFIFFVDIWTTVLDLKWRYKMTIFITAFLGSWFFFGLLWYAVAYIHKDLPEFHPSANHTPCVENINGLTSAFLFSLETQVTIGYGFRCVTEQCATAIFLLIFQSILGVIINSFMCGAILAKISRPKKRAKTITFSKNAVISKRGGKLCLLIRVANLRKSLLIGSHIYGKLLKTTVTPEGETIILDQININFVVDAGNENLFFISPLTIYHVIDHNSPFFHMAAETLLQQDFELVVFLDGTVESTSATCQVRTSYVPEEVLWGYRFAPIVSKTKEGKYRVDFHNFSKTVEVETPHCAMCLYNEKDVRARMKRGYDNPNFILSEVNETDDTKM
# Insulin prom up: MIN6 insulin promoter up-regulation | MIN6 insulin promoter-GFP reporter, high-content imaging; active compounds read high | z-score at 5 µM | 0.3% of 190,000 active;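 active = z-score above 3 at 5 µM with at least 500 cells counted in the well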
# KCC2 mod: modulators of human KCC2 chloride dependent transport | Q9H2X9 | KCC2 cells, thallium flux FluoZin-2 fluorescence | B-score of Tl+ flux slope (higher = more flux/activation; lower = inhibition) at 10 µM | 2.2% of 190,000 active | AID 1456;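 active = thallium flux slope and its plate-corrected score both differing from the plate sample mean at a set confidence after two filtering rounds, in either direction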;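 also: slope of fluorescence scaled to starting intensity during 10 to 20 s after thallium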
# INS promoter inh: TRM-6 insulin promoter activity inhibition. TRM-6 cells (human fetal islet line), insulin promoter-eGFP reporter, imaging; reporter expression induced with tamoxifen. inhibition, % at 2 µM. 0.9% of 130,000 active. AID 1273;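 active = inhibition above the mean plus 3 SD, with well images judged a real hit on visual review, cut at about 60% in these data, passing the limit was not always enough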
# Starred values were filed as active, the others as inactive; x = no result shown.
SMILES,WT yeast gro inh,Lmaj promast,ROMK mod,Insulin prom up,KCC2 mod,INS promoter inh
COc1ccccc1Nc1ncnc2ccc(C)cc12,-8,71*,0.087,-0.01,x,-21
COc1ccc(-c2cc(C(=O)Nc3c(C)n(C)n(-c4ccccc4)c3=O)no2)cc1,4,14,0.21,-0.15,0.61,-11
CCOc1cccc(N2C(=O)CC(N3CCN(c4ccc(S(=O)(=O)CC)cc4)CC3)C2=O)c1 (stereo not given),4,-5,x,1.5,x,-80
CO/N=C(\Cn1ncc(N2CCCC2)c(Cl)c1=O)c1ccc(Cl)cc1,4,6,-0.86,-0.71,-1.4,-11
O=C(NCc1ccc2c(c1)OCO2)c1cc(-n2cnnc2)ccc1Cl,5,-5,x,-0.11,x,4
CCc1ccc(-c2nc(CN3CCC(C(=O)N4CCN(c5ccccn5)CC4)CC3)c(C)o2)cc1,3,84*,-0.55,-2.7,0.055,x
COc1cc2c(cc1NS(=O)(=O)N1CCCCC1)oc1ccccc12,80*,96*,x,1.8,-1.1,-21
OC(COc1ccc2c(c1)OCO2)CN1CCN(c2ccccc2)CC1 (stereo not given),6,-2,-0.95,-0.05,0.008,33
CC1=C(C(N)=O)C(c2cccnc2)n2nc(-c3cccc(Cl)c3)nc2N1 (stereo not given),1,67*,x,-0.73,-0.61,0
Cn1c(N)c(C(=O)CCl)c(=O)n(Cc2ccccc2)c1=O,-9,62*,-0.39,0.02,0.23,18
CCOC(=O)N1CCN(CC(=O)Nc2ccc(OC)cc2)CC1,11,-6,0.65,-0.06,-0.1,54
Cc1ccc2nc(NCc3ccccc3)[nH]c2c1,17,65*,0.52,-1.6,-1.3,x
S=C(NCc1ccccc1)N1CCn2cccc2C1c1cccnc1 (stereo not given),-25,91*,-0.54,0.81,-2.9,-124
O=S(=O)(Cc1ccccc1)N1CCN(C/C=C/c2ccccc2)CC1,-13,71*,-0.0037,0.36,0.53,2
O=C(CCCn1cnc([N+](=O)[O-])n1)Nc1cc(Cl)ccc1O,-11,72*,-0.93,-0.15,2.2,x
Cc1cccc(NC(=O)c2ccccc2-c2ccccc2)c1,3,5,-0.63,-0.7,-2.1,x
O=C(O)c1ccccc1-c1nc(-c2ccccc2)c(-c2ccccc2)[nH]1,2,-13,-0.068,-0.94,-1.9,-289
O=C(CN(c1cccc([N+](=O)[O-])c1)S(=O)(=O)c1ccccc1)N(Cc1ccccc1)Cc1ccccc1,13,33,-0.48,-0.56,-1.5,-60
Cc1cc(C)nc(-n2nc(C)cc2Nc2ccccc2)n1,72*,52*,-2.4,0.9,x,51
CNC(=S)N(CCc1c(C)[nH]c2ccc(C)cc12)Cc1cccs1,65*,46,-0.53,-1.1,-0.24,-82
O=c1oc(-c2ccccc2)nc2ccsc12,-3,-3,0.35,-0.23,x,x
COc1ccccc1OCCCCNC(C)(C)C,34,5,0.049,-0.49,0.06,x
O=C1C(Cl)=C(NC2CCCCC2)C(=O)N1Cc1ccccc1,70*,-7,-1.1,-1.1,0.98,56
Nc1nc(-c2ccc(Cl)cc2)c(N=Nc2ccc(S(=O)(=O)N3CCOCC3)cc2)s1,49,74*,x,3.8*,-0.0046,22
CCN(CC)c1ccc(/C=N/N2CCN(Cc3ccc(C)cc3C)CC2)c(O)c1,39,22,0.14,0.89,-0.34,-36
SMILES,WT yeast gro inh,Lmaj promast,ROMK mod,Insulin prom up,KCC2 mod,INS promoter inh
COc1cc(/C=N/NC(=O)/C(=C/c2ccccc2)CCO)ccc1O,6,-2,x,0.18,-0.19,x
CCc1c(C(=O)NCc2cnn(C)c2)csc1C,-3,-4,x,0.19,-0.37,24
COC(=O)c1cccc(C#CC(NP(=O)(c2ccccc2)c2ccccc2)c2ccccc2)c1 (stereo not given),x,x,x,-0.94,-1.3,x
CCCN(CC(=O)Nc1cc(Cl)cc(Cl)c1)CC(=O)Nc1ccc(F)c(F)c1F,73*,63*,x,-0.96,0.99,10
O=C(c1ccco1)N1CCN(c2ncnc3scc(-c4ccc(F)cc4)c23)CC1,-3,78*,x,-0.75,-1.9,-38
O=C(Nc1ccccc1)/C(=C/c1cccnc1)NC(=O)c1ccco1,-7,-2,x,0.01,0.77,33
